A word on the inhibition: it is the drop in the measured response relative to a control, in per cent.

Among all 6,200 compounds or so, about 2,900 (47%) were called active. So high a share suggests a set chosen from earlier hits. The list shows a part of the results. Unmarked numbers belong to inactive results. Rule as the data show it: active = inhibition above about 50%; inactive = the rest.

The record followed here is PubChem BioAssay AID1259343 (VanderVen Lab, College of Veterinary Medicine, Cornell …, 2017).

The test is described as follows: Mycobacterium tuberculosis growth inhibition, primary screen (AID 1259343). The following applies: inhibition: at 10 µM, stronger effect = higher value; outcome: 10 uM.
In the case of `Cc1cc(=O)[nH]c(-n2nc(C)cc2NC(=O)C(c2ccccc2)c2ccccc2)n1`, the inhibition was 101% (active).

For the compound `Cc1cc2cccc(C(=O)N3CCN4CCN(C)C(=O)C4C3)c2o1` (stereo unspecified), the inhibition was 0.8%.

As to `COCc1ccc(C(=O)N2CCCC(Nc3ccc(C(C)C)cc3)C2)s1` (stereo unspecified), the inhibition was 21.9%.

With `CN(CCC#N)c1ccc(C=NNC(N)=S)cc1`, the inhibition was 29.2%.

Regarding `Cc1cccc(-c2ccc(NC(=O)C3CCN(C(=O)Cn4cccn4)CC3)cc2)c1`, the inhibition entry was “inactive”.

Turning to `COc1ccc(COc2ccc(N(C)C(N)=O)cc2)c(Cl)c1`, the inhibition is 15.9%.

As to `CC(Cc1n[nH]c(=S)o1)c1ccccc1` (stereo unspecified), the inhibition is 36.9%.

As to `CCSc1nnc(-c2ccc(Cl)cc2Cl)o1`, the inhibition is 100% (active).

Turning to `N#Cc1nc(COc2ccc(Br)cc2)oc1NCCCn1ccnc1`, the inhibition is 62.4% (active).

As for `CN1CCc2c(sc(NC(=O)c3cccs3)c2-c2nc3ccccc3s2)C1`, the inhibition is 45.1%.

`Cc1ccc(C(=O)Nc2ccc(CN3CCN(C)CC3)c(C(F)(F)F)c2)cc1C#Cc1cnc2cccnn12`: the inhibition is 62.5% (active).

As to `Nc1ccc2oc(-c3cccc(I)c3)nc2c1`, the inhibition was 60.4% (active).

As to `CN(C)c1ccc(/C=C/C(=O)N(C)C2C3CC4CC(C3)CC2C4)cc1` (stereo unspecified), the inhibition is 8.71%.

As for `Cc1nn2c(nc(NC3CCCC3)c3ccccc32)c1Cl`, the inhibition was 13.2%.

Take `COc1ccc(NC(=O)c2ccc3c(c2)CCCC3)cn1`: the inhibition was 97.6% (active).

`CC(C)c1cccc(N(C)Cc2cncn2C)c1`: the inhibition was 42.1%.

With `Cc1nc(Cl)sc1S(=O)(=O)NCC(C)c1ccccc1` (stereo unspecified), the inhibition was 24.9%.

For the compound `CCCc1nnc(NC(=O)CC(=O)Nc2ccccc2C(=O)O)s1`, the inhibition is 9.89%.

With `Brc1ccccc1-c1nnc(SCc2ncc(-c3ccccc3)o2)o1`, the inhibition is -4.92%.

In the case of `COc1cc(C)ccc1S(=O)(=O)NC(=O)C1(C)CCN1C(=O)Cc1ccc(Cl)cc1Cl` (stereo unspecified), the inhibition is 47.9%.

As to `C=CCc1c(C)nc2c(-c3ccccc3)cnn2c1NCCOC`, the inhibition was 17.5%.

For `CCN(CC)C(=S)S`, the inhibition was 92.6% (active).

Regarding `COc1ccc(CCNC(=O)c2cnc(C)cn2)cc1OC`, the inhibition was 41.9%.

As to `N#Cc1cccc(OCc2noc(-c3ccsc3)n2)c1`, the inhibition is 34.2%.

For `O=C(C1=C(O)C(=O)N(c2ncccn2)C1c1ccc(Cl)c(Cl)c1)c1ccco1` (stereo unspecified), the inhibition was -2.77%.

Turning to `Cc1cc(N)n(CC(=O)NCCn2c(C)cc3ccccc32)n1`, the inhibition was -1.16%.

`S=c1nc[nH]c2c1nnn2Cc1ccc(Cl)cc1`: the inhibition was 78.3% (active).

As for `O=C(NCC1(c2ccccc2)CC1)c1cc(Cl)ccc1O`, the inhibition was 94.2% (active).

Regarding `CC(C)CN(CC(=O)Nc1cc(C(C)(C)C)nn1-c1ccc(Cl)c(Cl)c1)C(=O)Nc1ccc(C(F)(F)F)cc1`, the inhibition was 38.3%.

For `CCc1ccc(S(=O)(=O)N2CCC(CO)(Cc3ccc(OC)cc3)CC2)s1`, the inhibition is 15.3%.

For the compound `Cc1cccc(OCC(=O)NC(C)c2cc3ccccc3o2)c1C` (stereo unspecified), the inhibition is 83.5% (active).

For the compound `O=[N+]([O-])c1ccc(N2CCNCC2)cc1NC1C2CC3CC(C2)CC1C3` (stereo unspecified), the inhibition was 83.1% (active).

On to `COc1ccc(-c2csc(C(C#N)C(=O)CC3C=CCC3)n2)cc1` (stereo unspecified), for which the inhibition is 79.7% (active).

On to `c1ccc(-c2cnnc(N3CCCCCCC3)n2)cc1`, for which the inhibition was 48.8%.

In the case of `CC(C)=CCCC(C)CCNCCc1ccco1` (stereo unspecified), the inhibition is -15%.

On to `CCOC(=O)c1nn(-c2cccc(C)c2)c(=O)c2c(N)scc12`, for which the inhibition was 89.5% (active).

Regarding `OC(c1ccc(Cl)cc1)c1ccc(OC(F)F)cc1` (stereo unspecified), the inhibition was 19.4%.

With `COc1ccc(-n2nc3ccc(N)cc3n2)cc1`, the inhibition is -45%.

As for `Fc1ccc(-c2noc3nc(NC4CC4)ccc23)cc1`, the inhibition was 92.9% (active).

Consider `CCC(C)(C)C1CCC(=NNc2ccc([N+](=O)[O-])cc2)CC1` (stereo unspecified), for which the inhibition was 74.3% (active).

Take `O=C(Nc1nc(-c2ccc(Cl)cc2)cs1)C1CC(=O)N(C2CC2)C1` (stereo unspecified): the inhibition is 21.7%.

Regarding `Cc1cc2ncn(CCCOc3ccccc3)c2cc1C`, the inhibition is 36.7%.

On to `Cc1cccc2cc(CNC(C)Cc3ccco3)c(Cl)nc12` (stereo unspecified), for which the inhibition is 24.3%.

Regarding `Cc1cc(CNC(=O)CS(=O)(=O)Cc2cccc(Cl)c2)ccc1F`, the inhibition is 15.5%.

Consider `CC1c2cccn2CCN1Cc1csc(Nc2ccccc2)n1` (stereo unspecified), for which the inhibition was 20.8%.

On to `O=C(NC1CCCC1)c1nc(-c2cccs2)no1`, for which the inhibition was 79.1% (active).

As for `CN(Sc1ccccc1[N+](=O)[O-])c1ccccc1`, the inhibition was 30.9%.

`Cc1nc(-n2nc(-c3cccs3)cc2NC(=O)C2CC2)[nH]c(=O)c1C`: the inhibition was -19.4%.

On to `CCC(C(=O)Nc1cc(C2CC2)nn1-c1nc(C)cc(=O)[nH]1)c1ccccc1` (stereo unspecified), for which the inhibition is 100% (active).

Take `CCOC(=O)C1(Cc2ccc(Cl)cc2)CCN(Cc2cccc3nonc23)CC1`: the inhibition was 78.1% (active).

On to `Cc1nc(SC(C)C(=O)NC(N)=O)c2c(C)c(C)sc2n1` (stereo unspecified), for which the inhibition is -7.75%.

Consider `CCSc1nnc(NC(=O)Cc2ccccc2Cl)s1`, for which the inhibition was 95.5% (active).

As to `CCc1cccc(N2CCC(NC(=O)Nc3nccs3)CC2)c1`, the inhibition was 51.4% (active).

As to `CC1CCN(C(=O)CCc2nc(-c3ccc(F)cc3)no2)CC1`, the inhibition is 87.9% (active).

Consider `Cc1ccccc1C(c1ncccc1C)N(C)C(=O)C1CCN(CCCOc2ccc(F)cc2)CC1` (stereo unspecified), for which the inhibition was 60.1% (active).

For the compound `C=C(C)COc1ccc2c(=O)c(-c3ccccc3)c(C)oc2c1`, the inhibition is 51.9% (active).

Take `O=S(=O)(Nc1cc(Cl)ccc1-n1cncn1)c1ccc(F)cc1`: the inhibition is 66% (active).

Consider `CCCc1cc(=O)[nH]c(-n2nc(C)cc2NC(=O)c2cccc3ccccc23)n1`, for which the inhibition is 102% (active).

For the compound `Cc1c(C(=O)NCc2ccc(Cl)c(Cl)c2)sc(=O)n1Cc1cccc(F)c1`, the inhibition was 41.3%.

Consider `COc1ccc(NC(=S)Nc2ccc(OC(F)F)cc2)cn1`, for which the inhibition is 36.5%.

As to `COc1ccc2c(c1)OCC(C(=O)NS(=O)(=O)c1cccs1)C2` (stereo unspecified), the inhibition was 99.9% (active).

As for `CCOc1cc(C(=O)Nc2cc(C)nn2-c2nc(C)cc(=O)[nH]2)cc(OCC)c1OCC`, the inhibition was 100% (active).

Consider `O=S(=O)(Nc1ccc2c(c1)CCC2)c1ccc(Br)cc1`, for which the inhibition is 32.5%.

For `CC[n+]1c(-c2ccccc2)c2cc(N)ccc2c2ccc(N)cc21`, the inhibition was 99.5% (active).

With `Fc1cc(F)cc(-c2cncc(COc3ccc(F)cc3F)c2)c1`, the inhibition was 59.7% (active).

Consider `Cc1ccc(S(=O)(=O)CC(=O)Nc2sc3c(c2-c2nc4ccccc4s2)CCN(C)C3)cc1`, for which the inhibition is -29.9%.

As to `Fc1ccc(C2C=C3Oc4ccccc4N=C3NN2)cc1` (stereo unspecified), the inhibition is 92.6% (active).

For the compound `C=Cc1ccc(Cn2c(C)c(C(=O)Nc3ccc(OC)cc3)sc2=O)cc1`, the inhibition was 2.61%.

For the compound `CN(Cc1cc(-c2ccncc2)no1)Cc1ccc(C2CCCCO2)s1` (stereo unspecified), the inhibition was 27.1%.

For `Clc1ccc(Cc2noc(-c3cccs3)n2)c(Cl)c1`, the inhibition was 84.3% (active).

On to `CCOc1ccc(N2CC(C#N)=C3c4cc(OC)c(OC)cc4CCN3C2)cc1`, for which the inhibition was 94.9% (active).

`Cc1cc(Cl)cc2sc(N(CCCn3ccnc3)C(=O)/C=C/c3cccs3)nc12`: the inhibition was 75.5% (active).

As for `O=C(O)c1csc(-c2ccc(Cl)cc2Cl)n1`, the inhibition is 39.2%.

For the compound `COc1ccc(CCC(=O)Nc2cc(C)nn2-c2nc(C)cc(=O)[nH]2)cc1`, the inhibition was 101% (active).

As to `Brc1ccccc1-c1nnc(CSc2nnnn2C2CC2)o1`, the inhibition is 28.9%.

On to `Clc1cccc(-c2ccc3nnc(Cl)nc3c2)c1`, for which the inhibition is 101% (active).

In the case of `NS(=O)(=O)c1ccc(N2CCN(c3cccc(Cl)c3)CC2)nc1`, the inhibition is 52.9% (active).

With `CC(C)c1ccc(-c2nnn(CC(=O)NC(C)(C)C)n2)cc1`, the inhibition was 4.54%.

With `CC1(C)OC(=O)C(=C2C3C4CC5C2C2C3CC4C52)C(=O)O1` (stereo unspecified), the inhibition is 35.6%.

For the compound `Cc1ccccc1N1CCN(Cc2ccc(C#CCO)s2)C(C)C1` (stereo unspecified), the inhibition was 76.9% (active).

Turning to `CCCn1cc(CNC(=O)c2ccc(Cl)cn2)cn1`, the inhibition is -32.2%.

`Nc1ccc(-c2ccc(-c3nc(CCCc4ccccc4)no3)cn2)cn1`: the inhibition was 59.3% (active).

With `C/C=C/C(=O)Nc1cc(C)nn1-c1nc(C)cc(=O)[nH]1`, the inhibition is 101% (active).

Take `COc1ccc(C(NC(=O)c2ccc(C)s2)C2CC2)cc1` (stereo unspecified): the inhibition was 83.9% (active).

Consider `CC(=O)N[C@@H]1C[C@H](Cc2ccccc2)O[C@H](c2ccc(Cl)cc2)C1`, for which the inhibition is 61% (active).

Regarding `CC(C)(C(=O)Nc1ccc(F)cc1)c1ccc2c(c1)OCCO2`, the inhibition is 57.4% (active).

Turning to `O=C(COc1ccc(F)cc1)N1CCOC(COc2cccc(C(F)(F)F)c2)C1` (stereo unspecified), the inhibition was 15.7%.

As for `CC(C)(C)n1ncc(NCc2cccc3c2OCO3)c(Cl)c1=O`, the inhibition is 27.4%.

On to `Cc1nc(NC(=O)C2CC2)sc1Cc1ccccc1Cl`, for which the inhibition is 32.1%.

With `Oc1ccc(N=Nc2nn[nH]n2)c(O)c1`, the inhibition is 61.7% (active).

Regarding `Cn1ccc(C(=O)Nc2ccccc2N2CCc3sccc3C2)cc1=O`, the inhibition is 63.6% (active).

For the compound `C=CCSc1nnc(-c2sc3ccccc3c2Cl)o1`, the inhibition is 66.8% (active).

With `COc1ccccc1OCCCOc1ccc(F)cc1`, the inhibition was 35.7%.

For the compound `Cc1ccc(Cl)c(OCCCOc2cccc3cccnc23)c1`, the inhibition was 71.6% (active).

For `COc1cc(C(=O)Nc2ccc(-c3cnco3)cc2)ccc1C`, the inhibition is 49.6%.

In the case of `O=c1[nH]c(CN2CCN(c3cc(=O)n4ccccc4n3)CC2)nc2ccccc12`, the inhibition was 68.5% (active).

In the case of `O=C1NC(=NN=Cc2cccnc2)SC1Cc1ccc(SC(F)F)cc1` (stereo unspecified), the inhibition is 35.2%.

Consider `Cc1cc(C)cc(NC(=O)CSc2nccn(-c3ccc(F)cc3)c2=O)c1`, for which the inhibition was 48.7%.

As to `Cc1ccc(CSc2nc(CC(=O)NCc3ccco3)cs2)cc1`, the inhibition was 90.2% (active).

Regarding `Nc1nnc(SCC(=O)c2ccc(OCc3ccccc3)cc2)s1`, the inhibition was 86.1% (active).

For the compound `O=C(CCn1[nH]c(=O)ccc1=O)Nc1nc(-c2ccc(Cl)s2)cs1`, the inhibition was 49.2%.
